The source of these data is PubChem BioAssay (NCATS).

Structures are written as SMILES. Inconclusive results are not listed. Calls of active or inactive are those of the source. Unless noted, the call rests on the fitted dose curve.

A short description of test [1]: Primary qHTS for Huh7 cytotoxicity: counterscreen for inhibitors of MERS-S pseudotyped particle cell entry (AID 1479147). Conditions: outcome: dose series up to 57.1 µM unless noted. (In general: Quantitative high-throughput screening tests each substance at several concentrations.)
The nature of test [2]: Primary qHTS for inhibitors of MERS-S pseudo-typed particle cell entry (AID 1479149). Further: nearly all actives have a fitted effect of over 60% in size. On activity change, negative = inhibition: on the % scale 0 is the no-effect control and ±100 the full control effect. As to conditions: outcome: dose series up to 57.1 µM unless noted.
A short description of test [3]: Primary qHTS for Vero E6 cytotoxicity: counterscreen for inhibitors of SARS-S pseudo-typed particle cell entry (AID 1479150). As to conditions: outcome: dose series up to 57.1 µM unless noted.
Test [4] is described as follows: Cytotoxicity counterscreen for inhibitors of SARS-CoV-2 cell entry (AID 1645845). Further: nearly all actives have a fitted effect of over 50% in size. As to conditions: outcome: dose series up to 57.1 µM unless noted. An outline of the steps: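 48 h compound treatment (after 1 h preincubation), HEK293-ACE2 cells, 37 C/5% CO2; ATP luminescence endpoint; normalized to cell wells and media blanks.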
(Counterscreens check selectivity or assay interference.)

A short description of test [5]: Primary qHTS to identify inhibitors of SARS-CoV-2 cell entry (AID 1645846). Further: nearly all actives have a fitted effect of over 45% in size. Further: potency means the concentration at half of the fitted maximal effect. As to conditions: SARS-CoV-2 pseudovirus cell entry assay, luminescence; activity change, negative = inhibition: at 57.1 µM (top of the series) unless noted. Summed up: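 HEK293 cells stably expressing human ACE2, pre-treated 1 h with compound, then infected with MLV particles pseudotyped with Wuhan-Hu-1 spike (C-terminal 19-aa truncation). Luciferase luminescence after 48 h at 37 °C, normalised to spike PP and bald PP.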

Test [6] in a line: Confirmatory qHTS for VERO E6 Cytotoxicity Assay: Counterscreen for SARS-CoV-2 CPE Assay (AID 1508605). Further: on the % scale 0 is the no-effect control and ±100 the full control effect; nearly all actives have a fitted effect of over 60% in size.
Test [7] in a line: Confirmatory qHTS for activators (rescue) of SARS-CoV-2 Cytopathic Effect (CPE) (AID 1508606). Further: potency means the concentration at half of the fitted maximal effect; nearly all actives have a fitted effect of over 70% in size.
Test [8] can be described thus: Confirmatory qHTS to identify inhibitors of SARS-CoV-2 cell entry (AID 1645844). Further: potency means the concentration at half of the fitted maximal effect; nearly all actives have a fitted effect of over 45% in size. Summed up: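 Luminescence from a luciferase reporter, read 48 hr after pseudotyped-particle addition, gives entry signal, normalised to spike-bearing PP wells and bald PP lacking fusion protein wells. Cells are Expi293F stably expressing human ACE2, compound-pretreated 1 hr.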
Test [9] can be described thus: KB-8-5-11 P-gp reporter qHTS against the NCATS DSHEA and TCM libraries (AID 1919977; active means well fitted curve in the direction sought with a large enough effect; an effect the other way counts as inactive or inconclusive; further: 0% is about no effect). Summed up: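 P-gp-overexpressing KB-8-5-11 cells were screened in colchicine-free medium at 500 cells/well, as a titration series. Cells were exposed for 72 h at 37C. Viability was read by CellTiter-Glo luminescence after 30 min at room temperature.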
Test [10] addresses Phospholipid hydroperoxide glutathione peroxidase GPX4 (Homo sapiens) (UniProt P36969). In words: Primary qHTS Assay for Inhibitors of Recombinant Selenoprotein Glutathione Peroxidase 4 (GPX4) (AID 1845192; active means well fitted curve in the direction sought with a large enough effect; an effect the other way counts as inactive or inconclusive; further: nearly all actives have a fitted effect of over 65% in size; on activity change, negative = inhibition: on the % scale 0 is the no-effect control and ±100 the full control effect). Summed up:
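NADPH consumption, followed by fluorescence at 340/450 nm between 0 and 15 min, reports GPX4 activity via coupled glutathione reductase (100 nM). Enzyme 200 nM was pre-exposed to compound 30 min; 0.5 mM cumene hydroperoxide and 1 mM GSH served as substrates.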

A short description of test [11]: qHTS Assay for Identifying Gametocytocidal Compounds (AID 743244; active means well fitted curve in the direction sought with a large enough effect; an effect the other way counts as inactive or inconclusive; further: potency means the concentration at half of the fitted maximal effect). As to conditions: P. falciparum 3D7 stage III-V gametocytes, alamarBlue, 72 h. An outline of the steps: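 Compounds are pinned into medium, gametocytes (stage III–V, 3D7, 20,000 cells/well) added, and plates held 72 h at 37 °C in 5% CO2. AlamarBlue follows for 24 h before fluorescence reading.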

Sequence of Phospholipid hydroperoxide glutathione peroxidase GPX4 (Homo sapiens) (P36969 whole entry, looked up): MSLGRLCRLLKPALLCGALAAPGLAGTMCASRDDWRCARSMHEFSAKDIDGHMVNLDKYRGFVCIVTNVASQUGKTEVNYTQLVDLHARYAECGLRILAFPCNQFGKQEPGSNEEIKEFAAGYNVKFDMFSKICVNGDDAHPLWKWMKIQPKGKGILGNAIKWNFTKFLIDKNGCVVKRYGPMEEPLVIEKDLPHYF

For `CC(=O)OCC1=C(C(=O)O)N2C(=O)[C@@H](NC(=O)[C@H](N)c3ccccc3)[C@H]2SC1`, the Potency entry in test [1], in test [2], in test [3] and in [4] was “inactive” each time. The activity change, negative = inhibition in [5] is -7.18%.

Turning to `O=C(O)CCC/C=C\C[C@@H]1[C@@H](/C=C/[C@@H](O)COc2cccc(Cl)c2)[C@H](O)C[C@@H]1O`, the Potency entry in [1], in test [2], in test [3], in test [4] and in test [5] was “inactive” in each case.

`CCCC1CC(C(=O)NC(C(C)Cl)C2OC(SC)C(OP(=O)(O)O)C(O)C2O)N(C)C1` (stereo not given): the Potency result in test [1], in test [2], in test [3] and in test [4] was “inactive” each time. Also, in test [5], the activity change, negative = inhibition was -28.7% [at 27.1 µM].

Take `CN1CC[C@H](CN2c3ccccc3Sc3ccccc32)C1`: the Potency entry in test [1], in test [3], in test [6] and in test [4] was “inactive” throughout. In addition, the Potency is 11.2 µM (active) in test [7], 3.41 µM (active) in [8] and 12.6 µM (active) in [5].

On to `CN[C@@H]1[C@@H](O[C@H]2O[C@H](CO)[C@@H](N)[C@H](O)[C@H]2O)O[C@H]2C[C@@H](N)[C@H](O[C@H]3[C@H](O)[C@@H](O)[C@H](N)C[C@@H]3N)O[C@@H]2[C@@H]1O`, for which the Potency entry in test [1], in [2] and in test [4] was “inactive” each time. The activity change, negative = inhibition in test [5] was -26.5%.

For `CCCCCCCC(=O)N[C@H](CN1CCCC1)[C@H](O)c1ccc2c(c1)OCCO2`, the Potency entry in test [1] and in [3] was “inactive” throughout.

Take `CCCCCCCC/C=C/CCCCCCCC(=O)O`: the Potency result in test [1], in test [2], in [3], in test [4] and in test [9] was “inactive” each time.

Consider `N#Cc1ccc2[nH]cc(CCCCN3CCN(c4ccc5oc(C(N)=O)cc5c4)CC3)c2c1`, for which the Potency entry in test [1], in test [3] and in [6] was “inactive” in each case.

Turning to `C=C1/C(=C/C=C2\CCC[C@]3(C)[C@@H]([C@H](C)CC[C@@H](O)C(C)C)CC[C@@H]23)C[C@@H](O)C[C@@H]1O`, the Potency entry in test [1] and in test [3] was “inactive” in each case.

On to `CN1CCC2=C(C1)C(c1ccccc1)c1ccccc12` (stereo not given), for which the Potency entry in test [1], in test [2], in test [3], in [4] and in test [10] was “inactive” in each case.

Consider `CC(CN1c2ccccc2Sc2ccc(S(=O)(=O)N(C)C)cc21)N(C)C` (stereo not given), for which the Potency entry in test [1], in [3] and in [6] was “inactive” in each case. Also, the Potency in [8] is 39.3 µM (active).

`CCN1C[C@@]2(COC)C3[C@@H](OC)C4[C@@H]1[C@@]3(C1C[C@]3(O)[C@H](OC(=O)c5ccccc5)C1[C@]4(OC(C)=O)[C@@H](O)[C@@H]3OC)[C@@H](OC)C[C@H]2O` (stereo not given in full): the Potency entry in test [1], in [2], in test [3], in [4] and in test [10] was “inactive” throughout.

For `c1ccc(CCNCc2ccccc2)cc1`, the Potency result in [1], in test [2], in test [3], in test [4] and in [10] was “inactive” in each case.

Consider `CN1CCc2c(c3ccccc3n2Cc2ccccc2)C1`, for which the Potency entry in [1] and in [3] was “inactive” each time.

Turning to `O=NCc1ccc([N+](=O)[O-])o1`, the Potency result in [1] and in test [3] was “inactive” in each case.

As for `C#C[C@]1(O)CC[C@H]2[C@@H]3CCC4=CC(=O)CC[C@@H]4[C@H]3C(=C)C[C@@]21CC`, the Potency in [11] is 7.43 µM (active). The Potency entry in test [1], in test [2] and in test [3] was “inactive” each time.
